Source: PubChem
SSB-PriA inh: K. pneumoniae PriA-SSBct interaction inhibition. inhibition, % at 33 µM. AID 1272365. AlphaScreen SSBct-PriA binding, biotinylated peptide. 430,000 compounds, 0.6% hits; in the data active = inhibition mostly above about 37%, no sharp cut-off; inactive = mostly below about 20%;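 note: plate controls were negative control peptide for no effect and reference peptide for full effect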
MazF activator: activators of E. coli MazEF toxin-antitoxin RNase; FAM/BHQ RNA-DNA oligo cleavage fluorescence, 5 h; activation, % at 20 µM; P0AE70; 350,000 compounds, 0.32% hits; in the data active = activation above about 50%
Target sequence (P0AE70 whole entry, looked up): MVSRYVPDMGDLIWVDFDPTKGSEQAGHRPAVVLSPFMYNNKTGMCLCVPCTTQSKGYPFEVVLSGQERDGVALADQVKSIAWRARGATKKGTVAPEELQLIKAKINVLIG
BJeLR lethal: BJeLR cell viability loss; BJeLR (HRASV12) viability, CellTiter-Glo ATP luminescence, 48 h; 300,000 compounds, 0.17% hits; inhibition, % (concentration not given with the values); in the data active = inhibition above about 50%
RN4220 kill: S. aureus RN4220 growth inhibition; OD600, 16 h; inhibition, % (no concentration beside the values); 330,000 compounds, 0.33% hits; in the data active = inhibition above about 85%;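 note: plate controls were untreated cells for no effect and reference antibiotic for full effect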
ugtP null kill: growth inhibition of S. aureus ugtP deletion strain. S. aureus RN4220 ugtP deletion, OD600 growth, 16 h. growth inhibition, % (no concentration beside the values). 330,000 compounds, 0.54% hits. AID 1259309; in the data active = growth inhibition above about 68%;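 note: plate controls were untreated wells for no effect and antibiotic for full effect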
* hit, by the source's call; ! = not active in a repeat. Rows were chosen to be rich in hits. Some 1.2% of all compounds tested hit in one or more screens of this group.

`Cc1cc2nc3c(=O)[nH]c(=S)[nH]c3nc2cc1NC(=O)C(F)(F)F` gave SSB-PriA inh -4.6, MazF activator active, BJeLR lethal -1.5, RN4220 kill 2.1 and ugtP null kill 2.6.
O=C(Nc1nc(NC(=O)c2ccco2)n(-c2ccccc2)n1)c1ccccc1 was read as SSB-PriA inh -9.3, MazF activator -3.5, BJeLR lethal 23.9, RN4220 kill 92.1* and ugtP null kill 75.7.
For O=C(CSc1ccccc1Cl)c1ccco1 the results were SSB-PriA inh -15.3, MazF activator 7.6, BJeLR lethal -1.4, RN4220 kill 14.7 and ugtP null kill 87.3*.
`CN1C(=O)N(CC(=O)Nc2nc(-c3ccccn3)cs2)C(=O)C12CCCCC2` gave SSB-PriA inh 101.2*.
Screening CCC(C)Nc1nc2c(c(=O)n(C)c(=O)n2C)n1Cc1ccc(Cl)cc1 (stereo unspecified) returned SSB-PriA inh 104.2*, MazF activator 1.1, BJeLR lethal -3.4, RN4220 kill -2.9 and ugtP null kill 2.3.
COc1ccc(CCNC(=O)Cn2cnc3scc(-c4ccccc4)c3c2=O)cc1OC was read as SSB-PriA inh -2.3, MazF activator -6.4, BJeLR lethal 0.2, RN4220 kill -7.1 and ugtP null kill -6.7.
Nc1nonc1C(=O)NCCNC(=O)c1ccc(Cl)cc1 was read as SSB-PriA inh 1.8, MazF activator 4.3, BJeLR lethal -4.0, RN4220 kill 5.0 and ugtP null kill 10.0.
`Cc1ccc(C(=O)NNC(=S)NC(=O)COc2ccccc2)cc1` gave SSB-PriA inh -3.4, MazF activator 0.8, BJeLR lethal -8.4, RN4220 kill 87.8* and ugtP null kill 92.2*.
CC1CCCCN1c1cc(C#N)c(C#N)cc1[N+](=O)[O-] (stereo unspecified) was read as SSB-PriA inh 7.1, MazF activator -1.1, BJeLR lethal -3.6, RN4220 kill 4.3 and ugtP null kill 11.7.
For CCc1noc(C)c1C(=O)NC1CCCc2c1cnn2-c1cc(C)cc(C)c1 (stereo unspecified) the results were SSB-PriA inh -8.2, MazF activator 3.2, BJeLR lethal 9.9, RN4220 kill 7.4 and ugtP null kill -1.3.
For CSc1ccc(-c2sc(Nc3cccc4ccccc34)n[n+]2-c2ccccc2)cc1 the results were SSB-PriA inh 47.2*, MazF activator 8.1, BJeLR lethal 11.6, RN4220 kill -7.4 and ugtP null kill 6.5.
`Cc1ccc(C(=O)NC(=S)Nc2ccc(Oc3ccc(Cl)cc3)cc2)cc1` gave SSB-PriA inh -4.2, MazF activator -0.2, BJeLR lethal -11.4, RN4220 kill 3.8 and ugtP null kill 65.9.
`CC(C)c1ccc(-c2nnn(CCC#N)n2)cc1` gave SSB-PriA inh -18.1, MazF activator 5.6, BJeLR lethal -2.1, RN4220 kill 3.3 and ugtP null kill 0.0.
CC(=O)Nc1ccc(C(=O)Nc2nc(-c3ccccn3)cs2)cc1 was read as SSB-PriA inh 77.8*, MazF activator 7.0, BJeLR lethal 0.2, RN4220 kill 6.0 and ugtP null kill -4.0.
CC1=NCCN1S(=O)(=O)c1cc([N+](=O)[O-])ccc1Cl was read as SSB-PriA inh 35.0*!, MazF activator 1.5, BJeLR lethal 1.6, RN4220 kill 6.6 and ugtP null kill 2.4.
`CCCN1CCCc2cc(CCNS(=O)(=O)c3ccc(OC)cc3C)ccc21` gave SSB-PriA inh 52.0*.
For CCCCCCNc1nc(NCc2ccco2)nc(OCC)n1 the results were SSB-PriA inh -4.5, MazF activator 0.4, BJeLR lethal -3.3, RN4220 kill 5.1 and ugtP null kill -18.5.
Screening COc1ccc(OC)c2sc(N(CCCN(C)C)C(=O)c3ccc(S(=O)(=O)N4CCc5ccccc5C4)cc3)nc12 returned SSB-PriA inh 32.0 and BJeLR lethal 89.1*.
For COC(=O)c1[nH]c2c(c1C)C(=O)CC(c1cccs1)C2 (stereo unspecified) the results were SSB-PriA inh 5.0, MazF activator -7.0, BJeLR lethal 50.8*, RN4220 kill 1.3 and ugtP null kill -4.1.
For COC(=O)C1=C(c2cccc(OCc3ccccc3)c2)C[C@@H]2CC[C@H]1N2C(=O)NCc1ccc(N(C)C)cc1 the results were SSB-PriA inh 55.8* and MazF activator 1.5.
For CCOC(=O)C1=C(c2ccccc2)NC(=O)NC1c1cc(Cl)c(O)c(OC)c1 (stereo unspecified) the results were SSB-PriA inh -0.4, MazF activator -9.3, BJeLR lethal -0.9, RN4220 kill 7.0 and ugtP null kill -1.4.
Screening COc1ccc2nc(N3CCCC3)c(C#N)cc2c1 returned SSB-PriA inh -5.2, MazF activator 69.6*, BJeLR lethal -23.1, RN4220 kill 4.5 and ugtP null kill -4.2.
Screening Cc1cccc2nc(-c3ccco3)c(Nc3ccccc3)n12 returned SSB-PriA inh 4.9, MazF activator 0.3, BJeLR lethal 6.0, RN4220 kill 1.4 and ugtP null kill 5.4.
`Cn1c(NN=Cc2cc3ccccc3nc2Cl)nc2ccccc21` gave SSB-PriA inh -5.1, RN4220 kill 5.1 and ugtP null kill 3.8.
CCCN1CCCc2cc(CCNC(=O)c3ccc(F)c(F)c3)ccc21 was read as SSB-PriA inh 45.0.
Screening O=C(Nc1nc(-c2ccccn2)cs1)c1ccccc1Cl returned SSB-PriA inh 99.8*.
For COC(=O)/C(=C\c1cccnc1)NC(=O)c1ccc(OCc2ccccc2)cc1 the results were SSB-PriA inh -2.0, MazF activator 7.2, BJeLR lethal -9.8, RN4220 kill 3.3 and ugtP null kill 1.9.
Screening O=C(CSc1nc2cc(Cl)c(Cl)cc2[nH]1)c1ccc2c(c1)OCO2 returned SSB-PriA inh 6.1, MazF activator 50.7*, BJeLR lethal -3.7, RN4220 kill 0.0 and ugtP null kill -23.7.
O=C1CCc2cc(S(=O)(=O)NCC3CCN(S(=O)(=O)C4CC4)CC3)cc3c2N1CC3 was read as SSB-PriA inh 39.0*.
For O=C(NCCN1CCN(c2ccc(Cl)cc2)CC1)C1(c2ccccc2)CCOCC1 the results were SSB-PriA inh -4.0.
Screening Cn1c(N/N=C/c2cc3ccccc3nc2Cl)nc2ccccc21 returned MazF activator 206.8* and BJeLR lethal 40.4.
Screening c1ccc(N2CCN(c3nc(-c4ccccn4)nc4ccccc34)CC2)cc1 returned SSB-PriA inh 0.3, MazF activator 8.5, BJeLR lethal 0.2, RN4220 kill 3.5 and ugtP null kill -5.7.
For Clc1nc(-c2ccccn2)nc2ccccc12 the results were SSB-PriA inh 42.1.
Screening COc1ccc(NC(=O)c2ccc3c(c2)OCO3)cc1 returned SSB-PriA inh -12.2, MazF activator 8.5, BJeLR lethal 9.9, RN4220 kill 1.8 and ugtP null kill 3.8.
CC(C)(C)c1cc(C(=O)NN=Cc2ccccc2O)n(-c2ccccc2)n1 was read as SSB-PriA inh -19.2, RN4220 kill 67.8 and ugtP null kill 99.9*.
`Cc1ccc2nc(SCC(=O)Nc3ccc4sc(C)nc4c3)c(C#N)cc2c1` gave SSB-PriA inh -5.3, MazF activator 167.5*, BJeLR lethal -2.9, RN4220 kill 5.7 and ugtP null kill 4.3.
`S=C1SCN(Cc2ccccn2)CN1Cc1ccco1` gave SSB-PriA inh 48.1*, MazF activator -3.8, BJeLR lethal -0.3, RN4220 kill 5.2 and ugtP null kill 23.2.
